Measurements from PubChem BioAssay (NCI).
This is part of a sample that, as a whole, favours compounds with a hit. Of some 83,000 tested, about 20% had one in any assay.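 Cells were grown in 96-well plates and exposed to the test compound at a single concentration for 48 hours; results are reported as percent growth, with values below 10 considered active.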 Active and inactive are the calls of the source.

Assays:
Assay in all cases: NCI-60 one-dose screen, 48 h (100 = growth as untreated, 0 = no growth, -100 = all killed)
Details in all cases: 10 µM unless noted
HCT-15 colon = test system: HCT-15 colon
HT29 colon = test system: HT29 colon
SNB-75 CNS = test system: SNB-75 CNS
SNB-19 CNS = test system: SNB-19 CNS
U251 CNS = test system: U251 CNS
PC-3 prostate = test system: PC-3 prostate
SK-MEL-5 melanoma = test system: SK-MEL-5 melanoma
UACC-62 melanoma = test system: UACC-62 melanoma
LOX IMVI melanoma = test system: LOX IMVI melanoma
SK-MEL-28 melanoma = test system: SK-MEL-28 melanoma
SK-MEL-2 melanoma = test system: SK-MEL-2 melanoma
EKVX NSCLC = test system: EKVX NSCLC
SN12C renal = test system: SN12C renal
UO-31 renal = test system: UO-31 renal
ACHN renal = test system: ACHN renal
CAKI-1 renal = test system: CAKI-1 renal
CCRF-CEM leukemia = test system: CCRF-CEM leukemia
MOLT-4 leukemia = test system: MOLT-4 leukemia
TK-10 renal = test system: TK-10 renal
A498 renal = test system: A498 renal

Measured: growth

CNC(=O)c1cccc(Cn2nc(C)c(NC(=O)c3ccc(COc4ccc(C(F)(F)F)cc4C)cc3)c2C)c1
inactive: HCT-15 colon 55% | HT29 colon 44.4% | SNB-75 CNS 82.2% | SNB-19 CNS 46.8% | U251 CNS 44.4% | PC-3 prostate 40.1% | UACC-62 melanoma 57% | LOX IMVI melanoma 58% | SK-MEL-28 melanoma 63.9% | SK-MEL-2 melanoma 48.9% | EKVX NSCLC 34% | SN12C renal 56.6% | UO-31 renal 47.3% | ACHN renal 47.2% | CAKI-1 renal 47% | CCRF-CEM leukemia 54.4% | MOLT-4 leukemia 18%
active: SK-MEL-5 melanoma -16.8%

C=C(C)[C@@H]1CC[C@]2(CN)CC[C@]3(C)[C@H](CC[C@@H]4[C@@]5(C)CCCNC(C)(C)[C@@H]5CC[C@]43C)[C@@H]12
active: HCT-15 colon -92.4% | HT29 colon -85.8% | SNB-75 CNS -27.7% | SNB-19 CNS -58.5% | U251 CNS -89.7% | PC-3 prostate -10.5% | SK-MEL-5 melanoma -9.72% | LOX IMVI melanoma -98.3% | SK-MEL-28 melanoma -28.3% | SK-MEL-2 melanoma 6.75% | EKVX NSCLC 6.81% | SN12C renal -25.5% | UO-31 renal 5.31% | TK-10 renal -10.6% | CAKI-1 renal -94.5% | CCRF-CEM leukemia -27.4% | MOLT-4 leukemia -45.4%
inactive: UACC-62 melanoma 29%

CCCCOc1ccc(/C(C)=N/Nc2cc(C)nc3ccc(Br)cc23)cc1
inactive: HT29 colon 45.1% | SNB-75 CNS 103% | SNB-19 CNS 91.9% | U251 CNS 31.9% | PC-3 prostate 80.3% | SK-MEL-5 melanoma 96.7% | UACC-62 melanoma 98.5% | LOX IMVI melanoma 33.9% | SK-MEL-28 melanoma 106% | SK-MEL-2 melanoma 108% | EKVX NSCLC 88.2% | SN12C renal 82.5% | UO-31 renal 67.7% | ACHN renal 103% | CAKI-1 renal 82.9% | CCRF-CEM leukemia 64.6% | MOLT-4 leukemia 83.5%
active: HCT-15 colon 7.75%

COc1ccc(C(=O)/C=C/c2cc3ccccc3n3nnnc23)cc1
inactive: HCT-15 colon 97.3% | HT29 colon 110% | SNB-75 CNS 98.3% | SNB-19 CNS 99.1% | U251 CNS 101% | PC-3 prostate 103% | SK-MEL-5 melanoma 103% | UACC-62 melanoma 97.7% | LOX IMVI melanoma 104% | SK-MEL-28 melanoma 110% | SK-MEL-2 melanoma 106% | EKVX NSCLC 99.9% | SN12C renal 102% | UO-31 renal 90.8% | CAKI-1 renal 88.8% | CCRF-CEM leukemia 101% | MOLT-4 leukemia 103%

O=C(O)c1ccc(-c2nn(-c3ccc(C(F)(F)F)cc3)cc2CNc2ccc(Oc3ccccc3)cc2)cc1
inactive: HCT-15 colon 43.2% | HT29 colon 67% | SNB-75 CNS 80.6% | SNB-19 CNS 82.7% | U251 CNS 67% | PC-3 prostate 90.6% | SK-MEL-5 melanoma 78.9% | UACC-62 melanoma 77.5% | LOX IMVI melanoma 82.5% | SK-MEL-28 melanoma 89.1% | SK-MEL-2 melanoma 90% | EKVX NSCLC 66.9% | SN12C renal 78.2% | TK-10 renal 98.3% | ACHN renal 65.9% | CAKI-1 renal 91.8% | CCRF-CEM leukemia 76.7% | MOLT-4 leukemia 67.6%

COc1cc(/C=N/NC(=O)c2cnn3c2NC(c2ccccc2)C3)ccc1Oc1ccccc1 (configuration not stated)
active: HT29 colon 0.454% | SK-MEL-2 melanoma 1.74%
inactive: HCT-15 colon 16.8% | SNB-75 CNS 27.6% | SNB-19 CNS 39.2% | U251 CNS 27.1% | PC-3 prostate 19.6% | SK-MEL-5 melanoma 28.1% | UACC-62 melanoma 12.6% | LOX IMVI melanoma 37.2% | SK-MEL-28 melanoma 34.9% | EKVX NSCLC 58.1% | SN12C renal 63.8% | TK-10 renal 46.8% | ACHN renal 27.6% | CAKI-1 renal 26% | CCRF-CEM leukemia 29.3% | MOLT-4 leukemia 49.7%

C=C1C(=O)O[C@H]2[C@H]1CC/C(COC(=O)NCC(C)c1ccc(CC(C)C)cc1)=C\CC[C@@]1(C)O[C@@H]21 (some centres not stated)
inactive: SNB-19 CNS 36.9% | SK-MEL-5 melanoma 17.1%
active: HCT-15 colon -59.2% | HT29 colon -60.6% | SNB-75 CNS -5.57% | U251 CNS -22.3% | PC-3 prostate 0.0191% | UACC-62 melanoma -37.7% | LOX IMVI melanoma -83.8% | SK-MEL-28 melanoma -66.7% | SK-MEL-2 melanoma -45.2% | EKVX NSCLC -6.2% | SN12C renal -57% | TK-10 renal -36.1% | ACHN renal -100% | CAKI-1 renal -23.9% | CCRF-CEM leukemia -24.2% | MOLT-4 leukemia -8.4%

c1ccc(-c2cn3c(ccc4ccccc43)n2)cc1
inactive: HCT-15 colon 30.6% | HT29 colon 19.8% | SNB-75 CNS 51.9% | SNB-19 CNS 65% | U251 CNS 51.8% | PC-3 prostate 72.2% | SK-MEL-5 melanoma 27.4% | UACC-62 melanoma 43.5% | LOX IMVI melanoma 52.3% | SK-MEL-28 melanoma 68.5% | SK-MEL-2 melanoma 40.3% | EKVX NSCLC 73.2% | SN12C renal 60.8% | TK-10 renal 89.5% | ACHN renal 79.5% | CAKI-1 renal 38.6% | CCRF-CEM leukemia 65.1% | MOLT-4 leukemia 57.8%

Cc1nnc2c(Cc3ccccc3)nc3ccccc3n12
inactive: HCT-15 colon 106% | HT29 colon 105% | SNB-75 CNS 78.1% | SNB-19 CNS 103% | U251 CNS 101% | PC-3 prostate 104% | SK-MEL-5 melanoma 97.6% | UACC-62 melanoma 100% | LOX IMVI melanoma 92.4% | SK-MEL-28 melanoma 103% | SK-MEL-2 melanoma 110% | EKVX NSCLC 90.9% | SN12C renal 99.6% | TK-10 renal 101% | ACHN renal 100% | CAKI-1 renal 88.3% | CCRF-CEM leukemia 91.1% | MOLT-4 leukemia 91.2%

O=C(/C=C/c1ccc[nH]1)c1ccc(-n2ccc(C(F)(F)F)n2)c(F)c1
inactive: HCT-15 colon 85% | HT29 colon 92.5% | SNB-75 CNS 75.6% | SNB-19 CNS 101% | U251 CNS 88.7% | PC-3 prostate 48.1% | SK-MEL-5 melanoma 97.6% | UACC-62 melanoma 84.9% | LOX IMVI melanoma 97.7% | SK-MEL-28 melanoma 100% | SK-MEL-2 melanoma 108% | EKVX NSCLC 80.2% | SN12C renal 92.1% | TK-10 renal 104% | CAKI-1 renal 93% | CCRF-CEM leukemia 59.7% | MOLT-4 leukemia 84%

OC(c1ccc(F)c(C(F)(F)F)c1)c1cnccc1NC1CCCCC1 (configuration not stated)
inactive: HCT-15 colon 64.7% | HT29 colon 14.3% | SNB-75 CNS 68.7% | SNB-19 CNS 82.9% | U251 CNS 63.5% | PC-3 prostate 58.7% | SK-MEL-5 melanoma 49.4% | UACC-62 melanoma 71.2% | LOX IMVI melanoma 69.7% | SK-MEL-28 melanoma 84.8% | SK-MEL-2 melanoma 89.6% | EKVX NSCLC 69.3% | SN12C renal 65.3% | ACHN renal 81.9% | CAKI-1 renal 64.3% | A498 renal 59.6% | CCRF-CEM leukemia 57.2% | MOLT-4 leukemia 56%

COc1ccc(-c2cnc3c(-c4cccc5cnccc45)cnn3c2)cc1
inactive: HCT-15 colon 64.5% | HT29 colon 41.3% | SNB-75 CNS 42% | SNB-19 CNS 47.2% | U251 CNS 56.3% | PC-3 prostate 50.6% | SK-MEL-5 melanoma 56.5% | UACC-62 melanoma 59.3% | LOX IMVI melanoma 80% | SK-MEL-28 melanoma 60.5% | SK-MEL-2 melanoma 75.5% | EKVX NSCLC 96.1% | SN12C renal 58.8% | TK-10 renal 65.8% | A498 renal 44.6% | CCRF-CEM leukemia 59.2%
active: ACHN renal -1.14%

Cn1c(N2NC(=O)C(N=Nc3ccc(S(N)(=O)=O)cc3)C2=O)nc(-c2ccco2)c(C#N)c1=O (configuration not stated)
active: MOLT-4 leukemia 4.74%
inactive: HCT-15 colon 61.7% | HT29 colon 85.3% | SNB-75 CNS 64.5% | SNB-19 CNS 99.7% | U251 CNS 96.9% | PC-3 prostate 82.9% | SK-MEL-5 melanoma 98% | UACC-62 melanoma 83.5% | LOX IMVI melanoma 76.8% | SK-MEL-28 melanoma 102% | SK-MEL-2 melanoma 117% | EKVX NSCLC 107% | SN12C renal 92.6% | TK-10 renal 131% | ACHN renal 81.6% | CAKI-1 renal 69.8% | A498 renal 122%

COc1cc(/C=C\c2cc(/C=C\c3ccc(O)c(OC)c3)n(C(=O)COc3ccccc3)n2)ccc1O
inactive: SNB-75 CNS 22.7% | SNB-19 CNS 14.8% | SK-MEL-28 melanoma 18.4% | EKVX NSCLC 28.1% | SN12C renal 15.7% | TK-10 renal 12.7% | ACHN renal 18% | CAKI-1 renal 24.2% | A498 renal 11.2%
active: HCT-15 colon 9.64% | HT29 colon -33.2% | U251 CNS 8.81% | PC-3 prostate 8.49% | SK-MEL-5 melanoma -28.8% | UACC-62 melanoma 4.88% | LOX IMVI melanoma 3.23% | SK-MEL-2 melanoma -18.7% | CCRF-CEM leukemia 6.79%

N#C/C(=C\c1ccc(Cl)cc1)n1nnc2cc(F)c(F)cc21
inactive: SNB-75 CNS 15.9% | SNB-19 CNS 34.5% | U251 CNS 18.1% | PC-3 prostate 30.9% | UACC-62 melanoma 21% | SK-MEL-28 melanoma 29.6% | SK-MEL-2 melanoma 38.6% | EKVX NSCLC 59.3% | TK-10 renal 16.9% | CAKI-1 renal 18%
active: HCT-15 colon 2% | HT29 colon 9.95% | SK-MEL-5 melanoma 8.38% | LOX IMVI melanoma -63.5% | SN12C renal 8.61% | ACHN renal 9.15% | CCRF-CEM leukemia -8.83% | MOLT-4 leukemia 1.3%

Cc1nc2sccn2c1-c1cn2ccsc2n1
inactive: HCT-15 colon 70.3% | HT29 colon 99.3% | SNB-75 CNS 84.8% | SNB-19 CNS 93.1% | U251 CNS 90.8% | PC-3 prostate 94.6% | SK-MEL-5 melanoma 65.6% | UACC-62 melanoma 83.4% | LOX IMVI melanoma 98.4% | SK-MEL-28 melanoma 104% | SK-MEL-2 melanoma 98% | EKVX NSCLC 80.5% | SN12C renal 93.6% | TK-10 renal 103% | ACHN renal 99.3% | CAKI-1 renal 53.1% | CCRF-CEM leukemia 96.3%

Cn1ccnc1C(=O)/C=C/c1ccc(CC(=O)Nc2ccc(F)cc2)cc1
active: HT29 colon -26% | SNB-75 CNS -7.25% | U251 CNS 9.49% | CCRF-CEM leukemia 6.85%
inactive: HCT-15 colon 14.1% | SNB-19 CNS 19% | PC-3 prostate 36.1% | SK-MEL-5 melanoma 34% | UACC-62 melanoma 54.3% | LOX IMVI melanoma 15.2% | SK-MEL-28 melanoma 85.9% | SK-MEL-2 melanoma 102% | EKVX NSCLC 57.9% | SN12C renal 23.9% | TK-10 renal 71.9% | ACHN renal 69.3% | CAKI-1 renal 38.1% | MOLT-4 leukemia 20.6%
